RXFP1 antagonist = qHTS Assay for Antagonists of the Relaxin Receptor RXFP1; Relaxin receptor 1 (Homo sapiens), Q9HBX9; HEK293-RXFP1, relaxin-stimulated cAMP HTRF, 30 min; active compounds read low; activity change, negative = inhibition, % at 57.5 µM; 350,000 compounds, 0.59% hits;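 active means activity change of -60% or lower, but not beyond a set lower limit; inconclusive means change between -60% and -40%, or beyond the set limit; inactive means change above -40%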
Target sequence (Q9HBX9 whole entry, looked up): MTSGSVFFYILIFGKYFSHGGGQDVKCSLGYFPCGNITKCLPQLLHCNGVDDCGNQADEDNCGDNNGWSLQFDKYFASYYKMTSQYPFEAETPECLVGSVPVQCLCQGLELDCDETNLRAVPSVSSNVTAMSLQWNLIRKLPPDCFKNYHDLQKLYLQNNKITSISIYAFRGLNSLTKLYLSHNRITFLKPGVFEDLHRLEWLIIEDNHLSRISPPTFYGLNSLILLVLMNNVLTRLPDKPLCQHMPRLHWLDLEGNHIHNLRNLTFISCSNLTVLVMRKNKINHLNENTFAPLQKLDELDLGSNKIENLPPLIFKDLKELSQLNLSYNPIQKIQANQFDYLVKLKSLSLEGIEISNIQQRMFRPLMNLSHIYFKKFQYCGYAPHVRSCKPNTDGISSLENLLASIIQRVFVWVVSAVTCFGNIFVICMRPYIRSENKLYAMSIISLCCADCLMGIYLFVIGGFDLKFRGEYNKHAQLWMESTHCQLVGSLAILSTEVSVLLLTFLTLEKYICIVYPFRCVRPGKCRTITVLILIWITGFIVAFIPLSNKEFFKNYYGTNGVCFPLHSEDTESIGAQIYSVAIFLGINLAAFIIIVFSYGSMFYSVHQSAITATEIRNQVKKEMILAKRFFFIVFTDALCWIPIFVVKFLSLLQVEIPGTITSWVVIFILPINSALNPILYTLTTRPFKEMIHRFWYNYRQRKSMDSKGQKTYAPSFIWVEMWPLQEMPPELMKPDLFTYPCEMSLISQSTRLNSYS
KinaseGlo FLuc = Counterscreen for Luciferase (Kinase-Glo TM) Inhibition. Luciferin 4-monooxygenase (Photuris pensylvanica), Q27757. Kinase-Glo luciferase, ATP luminescence, 8 min. Potency, µM (series often up to 38.3 µM), usual class: inhibitors. 200,000 compounds, 0.28% hits; further: nearly all actives have a fitted effect of over 60% in size
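Luminescence was the read-out, taken after 8-minute incubation at ambient temperature. Luciferase turned over luciferin with 10 uM ATP in imidazole pH 7.2 buffer containing KCl, MgCl2, Tween 20 and BSA.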
gsp antag = qHTS for Antagonists of gsp, the Etiologic Mutation Responsible for Fibrous Dysplasia/McCune-Albright Syndrome: qHTS; Potency, µM (highest dose often 76.9 µM), usual class: inhibitors; gsp-mutant cells, cAMP HTRF, 30 min; 340,000 compounds, 0.4% hits; calls by dose curve; cell line not stated here;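 further: intracellular cAMP measured with PDE inhibitor Ro 20-1724 present during compound exposure; nearly all actives have a fitted effect of over 65% in size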
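HTRF cAMP read-out (cAMP-d2 plus anti-cAMP antibody-K in lysis buffer, 30 min RT). Before lysis, cells are exposed to compounds with […] for 30 min at 37C in DPBS containing Ca/Mg, BSA and Tween 20.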
gsp agonist = qHTS for Agonist of gsp, the Etiologic Mutation Responsible for Fibrous Dysplasia/McCune-Albright Syndrome: qHTS. gsp mutant cells, cAMP HTRF, 30 min. Potency, µM (series often up to 76.9 µM), most hits filed as activators. 340,000 compounds, 0.13% hits. AID 624287, 2012; active means well fitted activation curve with a large enough effect; inconclusive means small, poorly fitted or top-dose-only effect, or another doubt; inactive means no such curve, though single readings can be large or run the other way; cell line not stated here;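 further: phosphodiesterase inhibitor Ro 20-1724 added with compounds to block cAMP breakdown; nearly all actives have a fitted effect of over 60% in size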
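Cells in DMEM/10% FBS with G418 were pretreated with compounds in DMSO plus […] (300 uM stock) for 30 min at 37C. cAMP was measured by HTRF (cAMP-d2 plus anti-cAMP antibody-K) after 30 min at room temperature.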
RXFP1 agonist = qHTS Assay for Agonists of the Relaxin Receptor RXFP1; HEK293T-RXFP1 cAMP TR-FRET, 30 min; response scale: percent of porcine relaxin response, buffer zero; AID 2676, 2010; 370,000 compounds, 0.3% hits; Potency, µM (doses to about 57.5 µM), hits mostly activators; further: nearly all actives have a fitted effect of over 60% in size
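Agonist response is measured as cAMP accumulation in an RXFP1-transfected HEK293T line under PDE4 inhibition. Values are scaled between buffer-only and 29 nM porcine relaxin, and EC50s come from standard Hill equation fits.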
miR-21 act = qHTS Assay for Modulators of miRNAs and/orActivators of miR-21 | HeLa miR-21 FLuc reporter, luciferase, 48 h | 340,000 tested, under 10 active | AID 2288, 2010 | Potency, µM (titrated, usually from 38.3 µM), usual class: activators;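 further: miR-21 action dims this reporter so a rising signal means less miR-21 action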
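HeLa miR-21-FLuc reporter line, endogenous miR-21; 2000 cells/well in DMEM/10% FBS; compound titration up to ~40uM final, 48 h, 37 degree Celsius; luciferase detection reagent, 15 min lysis, CCD luminescence.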
A number is an active result; i = inactive; ? = inconclusive; nt = no result shown; ! = a repeat was not active; [ ] = remark or other dose. Most compounds without a hit are left out; they make up all but 1% or so of the library. Unless noted, the call rests on the fitted dose curve; in most records, active means well fitted curve in the direction sought with a large enough effect; inconclusive means small, poorly fitted or top-dose-only effect, or another doubt; inactive means no such curve, though single readings can be large; an effect the other way counts as inactive or inconclusive.

SMILES	RXFP1 antagonist	KinaseGlo FLuc	gsp antag	gsp agonist	RXFP1 agonist	miR-21 act
Cc1cc2c(cc1S(=O)(=O)NCCc1ccccc1)NC(=O)CO2	i	nt	i	i[15.4 µM]	i	nt
O=C1CCCC/C1=C\Nc1ccccc1C(=O)O	i	i	i	i	i	i
CCN(CC)c1ccc(NC(=O)c2cnn(-c3ccccc3)c2-n2cccc2)c(C)c1	i	nt	nt	nt	i	i
Cc1ccc(C)c(NC(=O)CCc2nc3cccnc3n2Cc2cccs2)c1	i	nt	nt	nt	i	i
COc1ccc(NS(=O)(=O)c2cccc(C(=O)NCC(c3ccco3)N3CCCCC3)c2)cc1 (stereo not drawn)	-73	nt	i	i[15.4 µM]	i	nt
CCCCSc1nnc(CCCCCNC(=O)OC(C)(C)C)o1	i	i	35µM	i	i	i
CCN(CC(=O)NCc1ccc(Cl)cc1)C(=O)CSc1ccc(Br)cc1	i	nt	40µM	i	i	i
Cc1ccc(C(=O)c2cn(Cc3ccc(F)cc3)c3nc(C)ccc3c2=O)cc1	nt	nt	nt	nt	?	i
COc1ccc(CCNC(=O)CCCn2nc(C)n3ccnc3c2=O)cc1OC	i	nt	i	?	?	i
Cc1ccnc(NC(=O)c2cc3ccccc3o2)c1	i	nt	i	i	i	nt
CCOC(=O)C1CCC(CN(Cc2c(Cl)cccc2Cl)S(=O)(=O)c2ccc(F)c(C)c2)CC1 (stereo not drawn)	i	nt	nt	nt	i	i
O=c1cc(N2CCCCC2)c(-c2ccccc2)nn1Cc1ccccc1	-120	i	?	i[15.4 µM]	i	i
Cc1ccc(CNC(=O)c2cc(-c3ccc(C)cc3)nc3n[nH]c(-c4cccc([N+](=O)[O-])c4)c23)cc1	i	nt	nt	nt	i	i
CCOC(=O)c1sc(NC(=O)c2cc(CC)on2)c(C(=O)OCC)c1C	i	nt	nt	nt	i	i
CCOC(=O)c1ccc(NC(=O)c2nc(S(=O)(=O)Cc3ccccc3)ncc2Cl)cc1	-62!	nt	i	i[15.4 µM]	i	?
COc1ccc(-c2oc3ncn4nc(Cc5ccccc5)nc4c3c2-c2ccc(OC)cc2)cc1	i	i	10µM	i	i	i
CCNc1nc(C)c2cc(Br)c(=O)n(CC)c2n1	i	i	i	20µM	?	i
OC1(c2ccc(OC(F)F)cc2)CSC(=Nc2cccnc2)N1Cc1ccco1 (stereo not drawn)	i	i	32µM	i	i	?
NC(=O)SCC(=O)Nc1ccc(Cl)c(Cl)c1	-71	i	i	i	i	i
O=C(Cc1ccccc1)NNc1c2ccccc2nc2ccccc12	i	i	i	i	i	i
Cc1ccc(C(C)C)c(OCC(=O)Nc2ccc3c(c2)nc(CCN2CCCCC2)n3C)c1	-61	nt	i	?	i	?
CC(C)C(NC(=O)Cc1ccccc1)C(=O)N1CCN(c2cccc(Cl)c2)CC1 (stereo not drawn)	i	nt	28µM	i	i	nt
O=C(CCN1C(=O)/C(=C\c2ccccc2)SC1=S)NNC(=O)c1ccncc1	i	nt	i	i	i	i
COc1ccc(-c2nc3ccccc3n3c(-c4ccccc4)c4c(=O)n(C)c(=O)n(C)c4c23)cc1	i	nt	nt	nt	?	i
COc1ccc(NC(=O)CN(C)C(=O)c2cc(S(=O)(=O)N3CCCCCC3)ccc2OC)cc1	-72	nt	i	i[15.4 µM]	i	nt
SMILES	RXFP1 antagonist	KinaseGlo FLuc	gsp antag	gsp agonist	RXFP1 agonist	miR-21 act
CC(=O)[C@]1(O)CC[C@@H]2[C@H]3C[C@@H](C)C4=CC(=O)CC[C@@]4(C)C3[C@@H](O)C[C@]21C (stereo partly drawn)	nt	i[7.66 µM]	nt	nt	nt	nt
CCOC(=O)c1sc(=NC(=O)c2ccc(S(=O)(=O)N(C)c3ccccc3)cc2)n(C)c1C	i	i	i	i	4µM	i
O=C(C1CCC(CNS(=O)(=O)c2cccs2)CC1)N1CCN(c2ccc(F)cc2)CC1 (stereo not drawn)	i	nt	35µM	i	i	?
Cc1ccc(NC(=O)CSC(N)=O)cc1Cl	i	i	i	i	i	i
Cc1ccc(C(=O)Cn2nnc(-c3cccs3)n2)cc1	i	nt	50µM	?	i	i
O=C(CSc1nnc2c(Cl)cc(Cl)cn12)NC1CCS(=O)(=O)C1 (stereo not drawn)	i	i	i	10µM	i	i
O=C(Nc1cc(C(F)(F)F)ccc1Cl)c1cc(S(=O)(=O)NCc2ccccc2)ccc1F	i	nt	nt	nt	i	i
C[C@@]12C[C@H](O)C3[C@H](CCC4=CC(=O)CC[C@]43C)[C@H]1CC[C@@H]2c1csc(-c2ccccc2)n1 (stereo partly drawn)	nt	i[7.66 µM]	nt	nt	nt	nt
CCc1ccc(NC(=O)c2nc(S(=O)(=O)Cc3ccccc3)ncc2Cl)cc1	nt	nt	nt	nt	i	?
CC1(OC(=O)C2CCCC2)C(=O)C=C2C=C(c3ccsc3)N(c3cccc(C#N)c3)C=C2C1=O (stereo not drawn)	nt	i[7.66 µM]	nt	nt	nt	nt
CCCCCCCCCCn1c2c(c(=N)c3c1CCC3)CCC2	-69	i	i	i[15.4 µM]	i	?
COC(=O)c1cccc(Nc2c(-c3ccc(OC)cc3)nc3nc[nH]n23)c1	i	nt	nt	nt	i	i
Cc1ccccc1C(=O)NN1CC(C(=O)OCc2ccc(Cl)c(Cl)c2)CC1=O (stereo not drawn)	i	nt	32µM	i	i	i
O=c1c2ccccc2cnn1-c1nc2ccccc2[nH]1	i	2µM	i	i	i	?
O=[N+]([O-])c1ccc(Nc2ccccc2)c2nonc12	i	nt	i	i	i	i
Cc1ccc(CNC(=O)COC(=O)C2CCN(S(=O)(=O)c3cccs3)CC2)cc1	i	i	35µM	?	i	i
Cc1ccc(OCC(=O)Nc2ccc(N3CCN(C(=O)c4ccco4)CC3)cc2)cc1C	i	i	45µM	i[15.4 µM]	i	i
O=C(CCN1C(=O)/C(=C/c2ccccc2)SC1=S)NNC(=O)c1ccncc1	i	i	40µM	i	i	i
O=C(O)CCNc1ccccc1C(=O)O	nt	i[7.66 µM]	nt	nt	nt	nt
O=C(NCc1ccc(Cl)cc1)C1CCCN(c2nc3ccccc3n3cccc23)C1 (stereo not drawn)	-64	nt	nt	nt	i	?
O=C(/C=C/c1cccc(Cl)c1)c1nc2ccccc2[nH]1	-82	i	i	i	i	i
Cc1ccc2oc3nc(C)c(C(=O)O)cc3c(=O)c2c1	i	4.5µM	i	i	i	i
NC(=S)N/N=C1\CC(c2ccc3c(c2)OCCO3)Oc2ccc(F)cc21 (stereo not drawn)	i	nt	i	?	i	i
COc1ccc(CNS(=O)(=O)c2cc(Br)cc3c2N(C(C)=O)C(C)C3)cc1 (stereo not drawn)	i	nt	i	i[15.4 µM]	i	i
COc1ccc(CCNc2ncnc3sc(C)cc23)cc1OC	i	nt	35µM	i	i	?
CC(C)CCn1c(=O)c2ccccc2n2c(CCC(=O)NCC3CCCO3)nnc12 (stereo not drawn)	i	nt	i	32µM	?	i
